# Molecular target: SEZ6L
# Experiment: pooled miR-30 sensor sort-seq; sequence = guide strand
# Settings: shRNA
row,Sequence,sensor-assay potency score (higher = more potent)
1,TAATTTTCTCACAAAATGGGGG,-0.33
2,TTGGTATCCATTTTCAGGCAGC,-0.526
3,TCGAGTGATCCACCTCTCCGGG,-1
4,TAGATGGTCAAGATGTCACTGT,-0.115
5,TCCAGATACAATCTTCACCTTC,-0.983
6,TGGATATCTAAGAAGATCCGTT,-0.621
7,TTGGAGAAGCTCACACTGCAGA,-0.466
8,TAGACTGTCACGTTGTATGTGC,0.1
9,TGGAATAGTAGCGACATCTTGT,-0.571
10,TCGGACGTGAACTCGATGCGGA,-0.799

# Molecular target: SFRP4
# Experiment: as above
# Settings: shRNA
row,Sequence,sensor-assay potency score (higher = more potent)
1,TTTTCAAGAAGCATCATCCTTG,0.0999
2,TAGACAGGCAGCTCGTCGCAGG,-0.454
3,TATGGATCTTTTACTAAGCTGA,-0.661
4,TTTACACTTGCACCGATCGGGG,-0.824
5,TTACTAAGCTGATCTCTCCATT,-0.515
6,TTTACATCCACCACCGTTGTGA,0.315
7,TTTTCTTCTTGTCCTGAACTGT,-0.361
8,TTGTCCTGAACTGTTCTCCGCT,0.199
9,TTGGCATGAATAACATAGCTGT,-0.164
10,TTTTACACTTGCACCGATCGGG,0.497
11,TTTACTAAGCTGATCTCTCCAT,-0.0154
12,TATCCACTTAACATCCTCCGGG,0.611

# Molecular target: SFT2D2
# Experiment: as above
# Settings: shRNA
row,Sequence,sensor-assay potency score (higher = more potent)
1,TACAAAACTGTCCACCAGCTTC,-0.963
2,ATCACAAGCAACACATTGCTGC,-0.583
3,TGATAGTTGCAATCAAACGAGT,-0.692
4,TGCAAAACACAACAGCACCATG,-1.45
5,TTGCAATCAAACGAGTAGGCTC,-0.3
6,TTTATCCTGGTACTCCAGCTTA,-0.866
7,TCAAACATTCGCTTCAGCTGTT,0.727
8,AAGAGGTGTAGTCCCTTCCTGG,-1.12
9,TTATCCTGGTACTCCAGCTTAA,-1.39
10,TATAGCAAAACACGCAATGAAG,-1.77
11,TTAATGAAGATGCCTCAACAAC,-1.49

# Molecular target: SFTA2
# Experiment: as above
# Settings: shRNA
row,Sequence,sensor-assay potency score (higher = more potent)
1,TGGAGGGTGACGCTGGTCCCTG,-1.43
2,ATGGTGTTGAGATCTTGCATGG,-1.27
3,TCCATGTGAGCTGCCAAGGAGG,-1.63
4,AATTTGTCAGAAAAGACTCCTT,-0.354
5,TCAGTTGCAAAGTCATACCCGG,0.0994
6,ATTTGTCAGAAAAGACTCCTTC,0.636
7,TTTGTCAGAAAAGACTCCTTCA,0.111

# Reference: the OligoGym collection
